# In PubChem BioAssay:
# Records with an inconclusive call do not appear. The source made the active and inactive calls.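 Rule for the calls, unless noted: active = normalized viability below 100% at a tested concentration; inactive = the rest.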
# Columns and labels:
# [1] = growth inhibition of DIPG glioma cells, dose response, cell-based, SU-DIPG-XVII, MIPE5.0, CellTiter-Glo, qHTS (AID 1347060; cut-off not given, nearly all actives have AC50 up to about 26 µM;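 for AC50: cells exposed to compound for 48 hours before viability readout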); settings: SU-DIPG-XVII viability, CellTiter-Glo ATP luminescence
# [2] = growth inhibition of DIPG glioma cells, dose response, cell-based, SU-DIPG-XIII, MIPE4.0, CellTiter-Glo, qHTS (AID 1347061; cut-off not given, nearly all actives have AC50 up to about 37 µM;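 note: cells exposed to compound for 48 hours before readout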); settings: SU-DIPG-XIII viability, CellTiter-Glo ATP luminescence
# [3] = growth inhibition of DIPG glioma cells, dose response, cell-based, SU-DIPG-IV, MIPE4.0, CellTiter-Glo, qHTS (AID 1347063; cut-off not given, nearly all actives have AC50 up to about 30 µM;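 note: compound exposure lasted 48 hours before the viability readout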); settings: SU-DIPG-IV viability, CellTiter-Glo ATP luminescence
# [4] = growth inhibition of DIPG glioma cells, dose response, cell-based, SU-DIPG-XIII, MIPE5.0, CellTiter-Glo, qHTS (AID 1347064; cut-off not given, nearly all actives have AC50 up to about 23 µM;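 for AC50: cells exposed to compound for 48 hours before the viability read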); settings: SU-DIPG-XIII viability, CellTiter-Glo ATP luminescence
# [5] = viability loss in pontine glioma line – cell-based, SU-DIPG-XXV, MIPE5.0, CellTiter-Glo, qHTS, dose response (AID 1347065; cut-off not given, nearly all actives have AC50 up to about 26 µM;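 note: cells exposed to compound for 48 hours before ATP readout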); settings: CellTiter-Glo ATP luminescence
# [6] = SU-DIPG-VI glioma cell viability, MIPE4.0 library, CellTiter-Glo luminescence, qHTS (AID 1347066; cut-off not given, nearly all actives have AC50 up to about 30 µM;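 note: cells exposed to compound for 48 hours before readout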); settings: CellTiter-Glo ATP luminescence
# [7] = JHH-DIPG-1 glioma cell viability, MIPE5.0 library, CellTiter-Glo luminescence, qHTS (AID 1347067; cut-off not given, nearly all actives have AC50 up to about 26 µM;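 note: cells exposed to compound for 48 hours before readout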); settings: JHH-DIPG-1 glioma viability, CellTiter-Glo ATP luminescence
# [8] = SU-DIPG-XXV glioma cell viability, MIPE5.0 library, qHTS (AID 1347068; cut-off not given, nearly all actives have IC50 up to about 30 µM;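 for IC50: cells exposed to compound for 48 hours before viability readout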)
# [9] = sensitizers of A549 cells to miR-34 induction, primary screen, imaging, A549 dox-inducible miR-34, nuclei and caspase counts (AID 1347080;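 active = compounds whose cell count with miR-34 switched on is under 0.7 times the count with it off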); settings: A549 miR-34 inducible, Hoechst nuclei count, 48 h
# [10] = modifiers of HSF1 nuclear foci, imaging, Selleck Cancer Library (AID 1347162; in the data active = plate-normalised HSF1 focus index below about 0.46); settings: human cells, at 10 µM; SSMD: measured here: HSF1 foci SSMD mean; cell count: measured here: cell number; plate-normalised HSF1 focus index: stronger effect = lower value
# [11] = survival rescue of mitochondrial mutant cells in low glucose, primary screen, MELAS cybrids, Rieske KO mouse fibroblasts, CellTiter-Glo (AID 1508586;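 active = mean z-score across replicates of 1.96 or higher in either the MELAS or the Rieske mutant cell line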;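 note: z relative to plate mean and SD of compound and empty wells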)
# [12] = growth inhibition of DIPG glioma cells, dose response, cell-based, JHH-DIPG-1, MIPE4.0, CellTiter-Glo, qHTS (AID 1347062; cut-off not given, nearly all actives have AC50 up to about 27 µM;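 for AC50: cells exposed to compound for two days before readout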); settings: JHH-DIPG-1 viability, CellTiter-Glo ATP luminescence
# [13] = ovarian cancer cell viability with rucaparib, profiling panel, oncology-focused library, rucaparib conditional (AID 1508598); settings: patient-derived ovarian cancer cells, CellTiter-Glo viability, 144 h, stronger effect = lower value
# [14] = stronger effect = lower value, cell number ratio, induced over uninduced
# [15] = measured here: relative caspase fold change +Dox/-Dox
# [16] = measured here: total cells with miR-34 induction, stronger effect = lower value
# [17] = measured here: total cells without miR-34 induction
# [18] = MELAS cybrid survival, CellTiter-Glo 48 h, stronger effect = higher value
# [19] = Rieske KO mouse fibroblast survival, CellTiter-Glo 72 h
structure (smiles),measurement,setting,value
CC[C@H](NC(=O)[C@H](C)NC)C(=O)N1C[C@@H](O)C[C@H]1Cc1c(-c2[nH]c3cc(F)ccc3c2C[C@@H]2C[C@H](O)CN2C(=O)[C@H](CC)NC(=O)[C@H](C)NC)[nH]c2cc(F)ccc12,outcome,[1],inactive
same,outcome,[2],inactive
same,AC50,[3],0.0662 µM (active)
same,outcome,[4],inactive
same,outcome,[5],inactive
same,outcome,[6],inactive
same,outcome,[7],inactive
same,outcome,[8],inactive
Cc1cc(Nc2cc(N3CCN(C)CC3)nc(Sc3ccc(NC(=O)C4CC4)cc3)n2)n[nH]1,AC50,[1],2.95 µM (active)
same,AC50,[2],18.7 µM (active)
same,AC50,[3],2.96 µM (active)
same,AC50,[4],6.61 µM (active)
same,AC50,[5],0.332 µM (active)
same,AC50,[7],10.5 µM (active)
same,IC50,[8],8.33 µM (active)
same,fold change,[9]; [14],0.993 (inactive)
same,fold change,[9]; [15],0.793
same,cell count,[9]; [16],1560
same,cell count,[9]; [17],1580
same,SSMD,[10],-0.956
same,cell count,[10],6720
same,plate-normalised HSF1 focus index,[10],0.958 (inactive)
same,z-score,[11]; [18],2.79 (active)
same,z-score,[11]; [19],1.15
NC1(C(=O)N[C@@H](CCO)c2ccc(Cl)cc2)CCN(c2ncnc3[nH]ccc23)CC1,AC50,[1],14.8 µM (active)
same,AC50,[2],14.8 µM (active)
same,AC50,[3],0.662 µM (active)
same,AC50,[4],1.48 µM (active)
same,AC50,[5],2.09 µM (active)
same,IC50,[8],3.72 µM (active)
CNC(=O)c1ccc2cc(C3(O)CCn4cncc43)ccc2c1 (centres undefined),outcome,[1],inactive
same,outcome,[2],inactive
same,outcome,[12],inactive
same,outcome,[4],inactive
same,outcome,[6],inactive
same,outcome,[7],inactive
same,outcome,[8],inactive
same,fold change,[9]; [14],0.927 (inactive)
same,fold change,[9]; [15],0.607
same,cell count,[9]; [16],8020
same,cell count,[9]; [17],8650
same,z-score,[11]; [18],0.566 (inactive)
same,z-score,[11]; [19],-0.147
C=C1CCC2[C@](C)(CO)C(O)CC[C@]2(C)C1C/C=C1/C(=O)OCC1O (some centres undefined),AC50,[1],16.6 µM (active)
same,outcome,[2],inactive
same,outcome,[3],inactive
same,AC50,[4],16.6 µM (active)
same,AC50,[5],13.2 µM (active)
same,outcome,[6],inactive
same,AC50,[7],13.2 µM (active)
O=C(O)CCC1CCC(c2cc(F)ccc2F)(S(=O)(=O)c2ccc(Cl)cc2)CC1 (centres undefined),outcome,[1],inactive
same,AC50,[2],18.7 µM (active)
same,AC50,[12],16.6 µM (active)
same,outcome,[4],inactive
same,AC50,[6],6.62 µM (active)
same,outcome,[7],inactive
same,fold change,[9]; [14],0.867 (inactive)
same,fold change,[9]; [15],0.588
same,cell count,[9]; [16],8810
same,cell count,[9]; [17],10200
same,SSMD,[10],1.51
same,cell count,[10],7050
same,plate-normalised HSF1 focus index,[10],1.09 (inactive)
same,z-score,[11]; [18],-0.308 (inactive)
same,z-score,[11]; [19],0.781
same,viability,"[13]; at 0.000305 µM, OCI-C5x cells, with rucaparib 10 µM, 100% = cells with rucaparib alone",114% (inactive)
same,viability,"[13]; at 0.000305 µM, OCI-C5x cells, without rucaparib",121% (inactive)
same,viability,"[13]; at 0.000305 µM, OCI-P5x cells, with rucaparib 20 µM, 100% = cells with rucaparib alone",110% (inactive)
same,viability,"[13]; at 0.000305 µM, OCI-P5x cells, without rucaparib",108% (inactive)
same,viability,"[13]; at 0.00122 µM, OCI-C5x cells, with rucaparib 10 µM, 100% = cells with rucaparib alone",123% (inactive)
same,viability,"[13]; at 0.00122 µM, OCI-C5x cells, without rucaparib",121% (inactive)
same,viability,"[13]; at 0.00122 µM, OCI-P5x cells, with rucaparib 20 µM, 100% = cells with rucaparib alone",113% (inactive)
same,viability,"[13]; at 0.00122 µM, OCI-P5x cells, without rucaparib",102% (inactive)
same,viability,"[13]; at 0.00488 µM, OCI-C5x cells, with rucaparib 10 µM, 100% = cells with rucaparib alone",110% (inactive)
same,viability,"[13]; at 0.00488 µM, OCI-C5x cells, without rucaparib",120% (inactive)
same,viability,"[13]; at 0.00488 µM, OCI-P5x cells, with rucaparib 20 µM, 100% = cells with rucaparib alone",107% (inactive)
same,viability,"[13]; at 0.00488 µM, OCI-P5x cells, without rucaparib",105% (inactive)
same,viability,"[13]; at 0.0195 µM, OCI-C5x cells, with rucaparib 10 µM, 100% = cells with rucaparib alone",115% (inactive)
same,viability,"[13]; at 0.0195 µM, OCI-C5x cells, without rucaparib",104% (inactive)
same,viability,"[13]; at 0.0195 µM, OCI-P5x cells, with rucaparib 20 µM, 100% = cells with rucaparib alone",104% (inactive)
same,viability,"[13]; at 0.0195 µM, OCI-P5x cells, without rucaparib",104% (inactive)
same,viability,"[13]; at 0.0781 µM, OCI-C5x cells, with rucaparib 10 µM, 100% = cells with rucaparib alone",108% (inactive)
same,viability,"[13]; at 0.0781 µM, OCI-C5x cells, without rucaparib",112% (inactive)
same,viability,"[13]; at 0.0781 µM, OCI-P5x cells, with rucaparib 20 µM, 100% = cells with rucaparib alone",102% (inactive)
same,viability,"[13]; at 0.0781 µM, OCI-P5x cells, without rucaparib",93.6% (active)
same,viability,"[13]; at 0.313 µM, OCI-C5x cells, with rucaparib 10 µM, 100% = cells with rucaparib alone",113% (inactive)
same,viability,"[13]; at 0.313 µM, OCI-C5x cells, without rucaparib",113% (inactive)
same,viability,"[13]; at 0.313 µM, OCI-P5x cells, with rucaparib 20 µM, 100% = cells with rucaparib alone",99.9% (active)
same,viability,"[13]; at 0.313 µM, OCI-P5x cells, without rucaparib",89.3% (active)
same,viability,"[13]; at 1.25 µM, OCI-C5x cells, with rucaparib 10 µM, 100% = cells with rucaparib alone",113% (inactive)
same,viability,"[13]; at 1.25 µM, OCI-C5x cells, without rucaparib",109% (inactive)
same,viability,"[13]; at 1.25 µM, OCI-P5x cells, with rucaparib 20 µM, 100% = cells with rucaparib alone",94.5% (active)
same,viability,"[13]; at 1.25 µM, OCI-P5x cells, without rucaparib",87.7% (active)
same,viability,"[13]; at 5 µM, OCI-C5x cells, with rucaparib 10 µM, 100% = cells with rucaparib alone",114% (inactive)
same,viability,"[13]; at 5 µM, OCI-C5x cells, without rucaparib",107% (inactive)
same,viability,"[13]; at 5 µM, OCI-P5x cells, with rucaparib 20 µM, 100% = cells with rucaparib alone",84.8% (active)
same,viability,"[13]; at 5 µM, OCI-P5x cells, without rucaparib",76.9% (active)
Nc1nc(NCCNc2ncc(-n3ccnc3)c(-c3ccc(Cl)cc3Cl)n2)ccc1[N+](=O)[O-],AC50,[1],11.8 µM (active)
same,outcome,[2],inactive
same,AC50,[3],5.26 µM (active)
same,AC50,[4],13.2 µM (active)
same,AC50,[5],8.33 µM (active)
same,AC50,[7],11.8 µM (active)
same,outcome,[8],inactive
